Results: PubChem BioAssay (NCI)
Values joined by “and” are separate entries in the source; they are usually repeats but may differ in a detail not shown here. Identical values can stand only once. Compounds without any hit were thinned out: in the full panel of roughly 83,000, 20% have a hit.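 Testing used 96-well plates and a 48-hour single-concentration exposure. Example: -40 means 40% of the starting cells died.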 Active and inactive are the calls of the source. Rule for the calls: active = growth percent below 10; inactive = the rest.

Key:
Experiment in all cases: NCI-60 one-dose screen, 48 h (100 = growth as untreated, 0 = no growth, -100 = all killed)
HCT-15 colon = conditions: 10 µM unless noted
HT29 colon = conditions: 10 µM unless noted
SNB-75 CNS = conditions: 10 µM unless noted
SNB-19 CNS = conditions: 10 µM unless noted
U251 CNS = conditions: 10 µM unless noted
PC-3 prostate = conditions: 10 µM unless noted
SK-MEL-5 melanoma = conditions: 10 µM unless noted
UACC-62 melanoma = tested on: UACC-62 melanoma
LOX IMVI melanoma = conditions: 10 µM unless noted
SK-MEL-28 melanoma = conditions: 10 µM unless noted

Compound	growth (HCT-15 colon)	growth (HT29 colon)	growth (SNB-75 CNS)	growth (SNB-19 CNS)	growth (U251 CNS)	growth (PC-3 prostate)	growth (SK-MEL-5 melanoma)	growth (UACC-62 melanoma; 10 µM unless noted)	growth (LOX IMVI melanoma)	growth (SK-MEL-28 melanoma)	growth (UACC-62 melanoma; 10 µM)	growth (UACC-62 melanoma; 100 µM)
OCCS	104% (inactive)	97% (inactive)	91.1% (inactive)	108% (inactive)	95.3% (inactive)	99.8% (inactive)	100% (inactive)	103% (inactive)	96.2% (inactive)	109% (inactive)	–	–
CNc1ccc(Cl)cc1S(=O)(=O)c1ccccc1[N+](=O)[O-]	105% (inactive) and 91.3% (inactive)	101% (inactive) and 106% (inactive)	73.4% (inactive) and 11.4% (inactive)	110% (inactive) and 104% (inactive)	84.3% (inactive) and 86.7% (inactive)	91.9% (inactive) and 96.2% (inactive)	34.4% (inactive) and 95.6% (inactive)	60.9% (inactive) and 69.8% (inactive)	77.5% (inactive) and 81.4% (inactive)	96.2% (inactive)	–	–
Nc1ccc2ccc(NS(=O)(=O)N3CCCCC3)cc2c1	18.6% (inactive)	4.34% (active)	30.1% (inactive)	40.3% (inactive)	23.3% (inactive)	43.6% (inactive)	25.3% (inactive)	16.7% (inactive)	46.6% (inactive)	55.8% (inactive)	–	–
CCOC(=O)CN1CCC(C(=O)OCC)CC1	125% (inactive)	104% (inactive)	106% (inactive)	110% (inactive)	107% (inactive)	88.8% (inactive)	103% (inactive)	94.6% (inactive)	99.3% (inactive)	108% (inactive)	–	–
COc1cc2oc3cc(=O)cc4oc(-c5ccccc5)cc(c2c2c1CCC(c1ccccc1)O2)c43 (stereo unspecified)	62.8% (inactive)	71.9% (inactive)	68.2% (inactive)	98.9% (inactive)	87.3% (inactive)	58.9% (inactive)	78% (inactive)	–	56.7% (inactive)	90.1% (inactive)	73.5% (inactive)	53% (inactive) and 10.4% (inactive)
S=c1ccc2ccccc2[nH]1	102% (inactive) and 113% (inactive)	96% (inactive) and 100% (inactive)	94.9% (inactive) and 85.8% (inactive)	99.3% (inactive) and 96.6% (inactive)	96.7% (inactive) and 98.1% (inactive)	86.3% (inactive) and 96.4% (inactive)	100% (inactive) and 104% (inactive)	100% (inactive) and 97.8% (inactive)	102% (inactive) and 103% (inactive)	109% (inactive) and 103% (inactive)	–	–
O=C1c2cccnc2-c2ncccc21	111% [100 µM] (inactive)	106% [100 µM] (inactive)	93.8% [100 µM] (inactive)	102% [100 µM] (inactive)	100% [100 µM] (inactive)	96.4% [100 µM] (inactive)	103% [100 µM] (inactive)	102% [100 µM] (inactive)	99.7% [100 µM] (inactive)	119% [100 µM] (inactive)	–	–
Clc1ccc(/C=C/c2ccc3ccccc3n2)cc1	26.6% (inactive) and 96.4% (inactive) and 81.7% (inactive)	2.32% (active) and 79.3% (inactive) and 71.1% (inactive)	-21.1% (active) and 98.7% (inactive) and 88.1% (inactive)	42.2% (inactive) and 96.2% (inactive) and 98.8% (inactive)	16.3% (inactive) and 95.6% (inactive) and 87.1% (inactive)	31.3% (inactive) and 271% (inactive) and 92% (inactive)	24.4% (inactive) and 88.9% (inactive) and 81.9% (inactive)	43.1% (inactive) and 78.5% (inactive) and 75.8% (inactive)	18.3% (inactive) and 83% (inactive) and 82.5% (inactive)	57.5% (inactive) and 166% (inactive) and 101% (inactive)	–	–
OC1CCCN(Cc2ccccc2)C1 (stereo unspecified)	116% (inactive)	102% (inactive)	113% (inactive)	92.2% (inactive)	120% (inactive)	97.4% (inactive)	102% (inactive)	91.1% (inactive)	96.5% (inactive)	108% (inactive)	–	–
CNc1ccc(O)cc1	103% (inactive) and 102% (inactive)	114% (inactive) and 113% (inactive)	84.1% (inactive) and 66.5% (inactive)	102% (inactive) and 98.3% (inactive)	101% (inactive) and 99.3% (inactive)	102% (inactive) and 100% (inactive)	98.2% (inactive) and 112% (inactive)	108% (inactive) and 89.3% (inactive)	101% (inactive) and 93.9% (inactive)	114% (inactive) and 137% (inactive)	–	–
